In PubChem BioAssay:
A number with no mark means an inactive call. For some assays here: Entries with a potency or affinity are not part of this list. Active and inactive are the calls of the source. Unless noted, no rule for the calls is given here.

Experiments:
[1] = antimalarial activity against Dd2 strain (AID 2302;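 active = growth inhibition above 50% at the single 2 µM test dose, taken to imply half-maximal potency below 2 µM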;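 also: 0% = DMSO untreated growth and 100% = chloroquine plus artemisinin killed control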); conditions: P. falciparum Dd2 in RBCs, LDH growth readout, 72 h; at 2 µM; active compounds read high
[2] = HepG2 cytotoxicity, primary screen, cytotoxicity control for P. falciparum antimalarial project, cell-based, ATP luminescence (AID 2303;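 active = inhibition above 50%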;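 also: 0% = DMSO wells and 100% = digitonin-killed cells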); conditions: HepG2 viability, 24-48 h, at 10 µM, active compounds read high
[3] = molecular target: L-lactate dehydrogenase (Plasmodium falciparum (isolate CDC / Honduras)) (UniProt Q27743); assay: PfLDH activity inhibition – cell lysate, 3D7 strain, counter-screen for P. falciparum growth inhibition project (AID 2304);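 also: 0% = vehicle and 100% = reference inhibitor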; conditions: P. falciparum 3D7 crude extract, LDH APAD/NBT absorbance; at 2 µM; active compounds read high
Chain of L-lactate dehydrogenase (Plasmodium falciparum (isolate CDC / Honduras)) (Q27743 whole entry, looked up): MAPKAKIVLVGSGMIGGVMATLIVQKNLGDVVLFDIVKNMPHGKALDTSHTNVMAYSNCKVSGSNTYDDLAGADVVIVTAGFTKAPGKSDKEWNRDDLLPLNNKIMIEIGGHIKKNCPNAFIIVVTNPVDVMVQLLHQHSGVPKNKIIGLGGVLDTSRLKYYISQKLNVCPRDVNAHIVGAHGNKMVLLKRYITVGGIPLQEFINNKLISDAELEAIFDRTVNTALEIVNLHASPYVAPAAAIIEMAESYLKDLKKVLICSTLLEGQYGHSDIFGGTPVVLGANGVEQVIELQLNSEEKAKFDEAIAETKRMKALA

[4] = inhibition of 3D7 malaria parasite growth – strain 3D7 (AID 2306);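 also: 0% = DMSO wells and 100% = chloroquine plus artemisinin control wells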; conditions: P. falciparum 3D7 erythrocytic growth, LDH absorbance, 72 h; at 2 µM; active compounds read high
[5] = molecular target: Calcium-dependent protein kinase 1 (Plasmodium falciparum (isolate 3D7)) (UniProt P62344); assay: PfCDPK1 kinase inhibitors, biochemical, TCAMS library (AID 1159585; cut-off not given, nearly all actives have IC50 up to about 0.98 µM;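 also: inhibitors leave more ATP so luminescence rises with inhibition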); conditions: recombinant PfCDPK1, Kinase-Glo ATP depletion luminescence
Chain of Calcium-dependent protein kinase 1 (Plasmodium falciparum (isolate 3D7)) (P62344 whole entry, looked up): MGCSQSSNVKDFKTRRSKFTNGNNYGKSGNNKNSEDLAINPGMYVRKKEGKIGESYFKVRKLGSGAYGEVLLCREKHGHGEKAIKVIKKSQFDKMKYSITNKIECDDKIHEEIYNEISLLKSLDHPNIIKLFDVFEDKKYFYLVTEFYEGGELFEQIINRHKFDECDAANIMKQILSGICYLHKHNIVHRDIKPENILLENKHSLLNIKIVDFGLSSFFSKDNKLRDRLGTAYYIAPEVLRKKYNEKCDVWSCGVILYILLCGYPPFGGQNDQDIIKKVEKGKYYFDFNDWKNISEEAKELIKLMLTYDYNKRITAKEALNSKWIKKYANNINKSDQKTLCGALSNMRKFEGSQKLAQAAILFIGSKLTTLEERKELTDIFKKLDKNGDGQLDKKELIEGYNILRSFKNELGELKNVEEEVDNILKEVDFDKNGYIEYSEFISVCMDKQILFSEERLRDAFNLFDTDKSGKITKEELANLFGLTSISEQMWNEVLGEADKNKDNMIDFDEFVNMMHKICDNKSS

[6] = molecular target: Plasmodium falciparum protein kinase 6 (PK6, PF3D7_1337100) (UniProt Q8IDW1); assay: PfPK6 kinase inhibitors, biochemical, TCAMS library (AID 1159586); conditions: recombinant PfPK6, Kinase-Glo ATP depletion luminescence
Chain of Plasmodium falciparum protein kinase 6 (PK6, PF3D7_1337100) (Q8IDW1 1-305): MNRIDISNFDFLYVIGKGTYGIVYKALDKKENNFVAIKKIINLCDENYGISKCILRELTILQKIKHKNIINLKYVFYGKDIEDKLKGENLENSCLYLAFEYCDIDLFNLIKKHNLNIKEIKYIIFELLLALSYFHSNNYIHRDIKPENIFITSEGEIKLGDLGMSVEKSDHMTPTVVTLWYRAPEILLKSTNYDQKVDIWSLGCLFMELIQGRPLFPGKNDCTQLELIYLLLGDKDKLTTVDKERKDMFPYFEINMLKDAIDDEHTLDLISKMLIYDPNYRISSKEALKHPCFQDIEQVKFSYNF

[7] = molecular target: Protein kinase 7 (PK7), Plasmodium falciparum 3D7 (PF3D7_0213400) (UniProt Q7YTF7); assay: inhibition of Plasmodium PK7 catalytic activity – biochemical, TCAMS antimalarial set, Kinase-Glo luminescence (AID 1159587); conditions: recombinant PfPK7, Kinase-Glo ATP depletion luminescence
Chain of Protein kinase 7 (PK7), Plasmodium falciparum 3D7 (PF3D7_0213400) (Q7YTF7 1-343): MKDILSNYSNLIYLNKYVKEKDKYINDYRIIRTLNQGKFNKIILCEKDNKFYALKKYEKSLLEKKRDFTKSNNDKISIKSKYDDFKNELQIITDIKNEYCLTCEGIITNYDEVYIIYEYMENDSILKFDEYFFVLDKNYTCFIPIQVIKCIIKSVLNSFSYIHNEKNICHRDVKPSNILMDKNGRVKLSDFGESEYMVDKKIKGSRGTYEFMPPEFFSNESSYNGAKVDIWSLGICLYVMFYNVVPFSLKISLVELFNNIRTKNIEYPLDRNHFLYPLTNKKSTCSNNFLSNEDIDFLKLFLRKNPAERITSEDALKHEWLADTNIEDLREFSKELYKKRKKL

[8] = molecular target: Calcium-dependent protein kinase 4 (Plasmodium falciparum (isolate 3D7)) (UniProt Q8IBS5); assay: PfCDPK4 kinase inhibitors, biochemical, TCAMS library (AID 1159588; cut-off not given, nearly all actives have IC50 up to about 0.91 µM); conditions: recombinant PfCDPK4, Kinase-Glo ATP depletion luminescence
Chain of Calcium-dependent protein kinase 4 (Plasmodium falciparum (isolate 3D7)) (Q8IBS5 whole entry, looked up): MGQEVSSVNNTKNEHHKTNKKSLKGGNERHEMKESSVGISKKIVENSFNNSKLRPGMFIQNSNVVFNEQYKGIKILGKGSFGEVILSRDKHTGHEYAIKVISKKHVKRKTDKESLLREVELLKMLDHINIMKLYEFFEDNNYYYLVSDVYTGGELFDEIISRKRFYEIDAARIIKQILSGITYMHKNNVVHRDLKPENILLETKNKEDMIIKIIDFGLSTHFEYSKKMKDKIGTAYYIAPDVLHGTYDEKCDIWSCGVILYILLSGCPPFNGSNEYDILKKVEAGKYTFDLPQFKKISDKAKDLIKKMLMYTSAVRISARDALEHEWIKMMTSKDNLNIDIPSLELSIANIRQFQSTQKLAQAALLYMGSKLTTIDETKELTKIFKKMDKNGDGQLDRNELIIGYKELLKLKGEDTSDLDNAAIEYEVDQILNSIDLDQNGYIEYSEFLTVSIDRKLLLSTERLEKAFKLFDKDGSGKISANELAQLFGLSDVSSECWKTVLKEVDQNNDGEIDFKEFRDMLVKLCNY

| SMILES | growth inhibition [1] | inhibition [2] | inhibition [3] | growth inhibition [4] | outcome [5] | outcome [6] | outcome [7] | outcome [8] |
| --- | --- | --- | --- | --- | --- | --- | --- | --- |
| Cc1nc2ccc3ccc(CNc4ccc(C(=O)N[C@@H](CCC(=O)O)C(=O)O)cc4)cc3c2c(=O)[nH]1 | 95% (active) | 32% | 0% | 89% (active) | inactive | inactive | inactive | inactive |
| COc1ccc(NC(=O)[C@H](CC(C)C)Nc2cc(C)nc(NCc3ccccc3C)n2)cc1 | 78% (active) | 12% | 0% | 101% (active) | inactive | inactive | inactive | inactive |
| CN1Cc2cc(NC(=O)/C=C/c3ccccc3Cl)ccc2C(C)(C)C1 | 96% (active) | 12% | -3% | 99% (active) | inactive | inactive | inactive | inactive |
| O=C(Cc1cccc(Cl)c1)Nc1ccc(N2CCC(NCc3ccc4ncccc4c3)CC2)cc1 | 8% | 10% | -1% | 81% (active) | inactive | inactive | inactive | inactive |
| N#Cc1ccc(CN2CCC(Oc3ccc(NC(=O)c4ccco4)cc3Cl)CC2)cc1 | 96% (active) | 7% | 6% | 95% (active) | inactive | inactive | inactive | inactive |
| COc1ccccc1C(=O)N1CCN(Cc2cccs2)CC1 | 1% | 87% (active) | -1% | 96% (active) | inactive | inactive | inactive | inactive |
| CN1CCN(c2cc3c(cc2Cl)CCN3C(=O)Cc2ccc(NC(=O)Nc3cccc4ccccc34)cc2)CC1 | 18% | 12% | -11% | 92% (active) | inactive | inactive | inactive | inactive |
| CC(C)CCN1CCC(Oc2ccc(NC(=O)c3ccsc3)cc2Cl)CC1 | 81% (active) | 19% | 0% | 89% (active) | inactive | inactive | inactive | inactive |
| COc1cc(Cc2cnc(N)nc2N)cc(OC)c1OCCCCCN1C(=O)c2ccccc2C1=O | 4% | 5% | 3% | 97% (active) | inactive | inactive | inactive | inactive |
| Cc1cc(N(C)C)nc(Nc2ccc(NC(=O)C3CCCCC3)cc2)n1 | 68% (active) | 3% | -1% | 101% (active) | inactive | inactive | inactive | inactive |
